This passage reports inhibition results from PubChem BioAssay AID686940 (The Scripps Research Institute Molecular Screening Center, 2013).

Structures are written as SMILES. About 2,600 (0.7%) of roughly 370,000 compounds were called active. Many of the other results were omitted from the sample, so actives are more common in it than they were. A number with no mark means an inactive call.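 Rule for the calls: active = inhibition above a per-plate cutoff, mean inhibition of test wells between control levels plus 3 SD (cut at about 38% in these data); inactive = the rest.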

Sequence of COUP transcription factor 2 (Homo sapiens) (P24468 whole entry, looked up): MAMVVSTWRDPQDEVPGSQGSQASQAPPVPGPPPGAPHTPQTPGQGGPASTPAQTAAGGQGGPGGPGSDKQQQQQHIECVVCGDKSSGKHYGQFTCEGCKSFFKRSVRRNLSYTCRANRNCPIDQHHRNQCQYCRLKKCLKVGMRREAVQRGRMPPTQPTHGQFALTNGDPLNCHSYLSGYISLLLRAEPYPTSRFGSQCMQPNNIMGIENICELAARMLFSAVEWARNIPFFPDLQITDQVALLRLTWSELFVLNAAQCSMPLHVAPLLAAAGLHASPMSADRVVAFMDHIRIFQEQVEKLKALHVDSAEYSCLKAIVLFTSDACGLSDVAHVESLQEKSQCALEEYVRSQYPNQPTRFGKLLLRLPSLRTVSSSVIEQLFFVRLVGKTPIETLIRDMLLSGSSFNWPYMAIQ

The assay has as its target COUP transcription factor 2 (Homo sapiens) (UniProt P24468). Nature of the assay: NR2F2 transcriptional activity inhibitors, primary screen, cell-based, luciferase reporter, HEK293T, luminescence (AID 686940).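 Note: cells cotransfected with COUP-TFII expression vector driving the NGFI-A reporter; 0% = median of COUP-TF2 test wells and 100% = reporter-only cells.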 As to conditions: HEK293T NGFI-A luciferase reporter, at 8.6 µM, hits give high values. For orientation: Reporter assays use an easily measured gene product as a stand-in for the process of interest.
Turning to `COC(=O)C1CN(Cc2ccc(F)cc2)CCS(=O)(=O)N1Cc1ccc(Cl)cc1` (centres undefined), the inhibition (commonly the relative decrease from the control value, in per cent) is 7.77%.

With `O=C1NC[C@H](CCCCN2C[C@H](Cc3ccc(O)cc3)N(CCc3ccccc3)C(=O)C2=O)N(CCc2ccccc2)C1=O`, the inhibition was -1.56%.

`CCOC(=O)[C@]12CCCCC/C=C\1N(Cc1ccc(OC)cc1)C(=O)[C@H]2CC(=O)NCCCN1CCCC1=O`: the inhibition was 1.89%.

With `C=CCSc1nsc(NC(=O)Nc2cccc(C(C)=O)c2)n1`, the inhibition was 38.1% (active).

With `COc1ccc(-n2c(COc3ccc(C)cc3)nnc2SCC(=O)Nc2ccc(Oc3ccccc3)cc2)cc1`, the inhibition was 9.67%.

With `O=C(Nc1ccc(S(=O)(=O)N2CCOCC2)cc1)C1CCN(S(=O)(=O)c2ccc(Cl)cc2)CC1`, the inhibition was 44.8% (active).

As for `COc1cccc(CNc2ncc(-c3ccccc3)n2C)c1`, the inhibition was -0.1%.

Turning to `COC(=O)c1cccc(Cn2ccc3ccc(-c4ccc5ccn(C(=O)C6CCCCC6)c5c4)cc32)c1`, the inhibition was -12.6%.

For `COP(=O)(O)CNC(=O)OCc1ccccc1`, the inhibition was -0.48%.

For `Cc1ccc(S(=O)(=O)NCc2nc3ccccc3c(=O)n2N)cc1`, the inhibition was 0.39%.

With `Cc1cc(C(=O)COc2ccccc2Cl)c(C)n1C1CC1`, the inhibition is -24.6%.

Take `Cc1ccc(C(=O)N(Cc2ccccn2)CC2CCCO2)cc1` (centres undefined): the inhibition was -9.77%.

For `O=C1C(=O)N(Cc2ccc(-c3ccsc3)cc2)c2ccc(OC(F)(F)F)cc21`, the inhibition was -43.7%.

As to `O=C(c1c[nH]c2ccccc12)N1CCC(Oc2cccnc2)CC1`, the inhibition was -3.41%.

Regarding `NS(=O)(=O)c1ccc(CCNC(=O)c2ccc(Cl)c(S(=O)(=O)N3CCCCCC3)c2)cc1`, the inhibition was 60.3% (active).

With `COc1ccc(C(=O)CSc2nnc(-c3cnccn3)n2-c2ccc(C)cc2)cc1`, the inhibition is 3.51%.

Consider `CCC[C@H]1C(=O)CC[C@@]23CCCN2C(=O)CCC[C@@H]13`, for which the inhibition was -13.2%.

For the molecule `Cc1c[nH]c2cccc(-c3ccc(Cl)cc3)c12`, the inhibition is 1.03%.

As for `COC(=O)c1cc(S(=O)(=O)N2CCN(C(=O)C3CCCO3)CC2)cn1C` (centres undefined), the inhibition is -3.24%.

With `OCCCNc1nccc(-c2cc(Nc3cccc(Cl)c3)ncn2)n1`, the inhibition is 44.6% (active).

Turning to `O=C(CSc1nc2c(c(=O)[nH]1)CCCC2)N1CCCCC1`, the inhibition is -26.3%.

Turning to `CCCCNc1nc2c(c(=O)n(C)c(=O)n2C)n1Cc1cccc(OC)c1`, the inhibition is 53.5% (active).

With `COC(=O)[C@]12C[C@H](CC(=O)N3CCN(C(=O)C4CC4)CC3)C(=O)N(CCC3=CCCCC3)C1=C[C@H](C(C)C)O[C@@H]2C1CC1`, the inhibition is 5.77%.

`CCOC(=O)N1CCN(C(=O)C2CCCN(c3ncnc4c3sc3cccc(F)c34)C2)CC1` (centres undefined): the inhibition is -4.38%.

Turning to `CCCCc1c(-c2ccc(Cl)cc2)ncn1CCc1ccccc1OC`, the inhibition is 11.8%.

In the case of `CCn1c(CNC(=O)c2cc(OC)c(OC)c(OC)c2)cc2cc(C)ccc21`, the inhibition is 41.5% (active).

For the molecule `CCc1ccccc1NC(=O)CSc1nnc(-c2cccs2)o1`, the inhibition was -16.3%.

As to `COC(=O)C[C@@H]1CC[C@@H]2[C@@H](COc3ccc(NC(=O)Nc4ccc(F)c(F)c4)cc3C(=O)N2C)O1`, the inhibition was 4.71%.

Consider `CC(c1ccc(N)cc1)c1cn(C)c2ccccc12` (centres undefined), for which the inhibition is -16.2%.

Consider `COc1ccc(-n2c(SCC(=O)NC3CCCC3)nnc2-c2ccncc2)cc1`, for which the inhibition was 4.6%.

Consider `COc1ccc(C2(CNC(=O)Cc3ccc(OC)c(OC)c3)CCCC2)cc1`, for which the inhibition is -3.38%.

Take `O=C(Nc1ccc(N2CCOCC2)c(Cl)c1)c1ccc(S(=O)(=O)N2CCOCC2)cc1`: the inhibition was 6.88%.

Turning to `O=C(NCc1ccco1)C1CCCN(S(=O)(=O)c2ccc(Cl)s2)C1` (centres undefined), the inhibition is -2.82%.

Regarding `CC(C)(CNC(=O)c1ccc(Cl)c(S(=O)(=O)N2CCc3ccccc3C2)c1)N1CCOCC1`, the inhibition was 65% (active).

Regarding `O=C(CN1CCCc2ccccc21)NCc1ccc(F)cc1`, the inhibition was 5.12%.

For `Cc1cc(OCc2ccc(C(=O)Nc3ccc(C(=O)O)cc3)o2)ccc1Cl`, the inhibition was 10.7%.

Consider `CCOC(=O)C1=C(C)NC2=C(C(=O)CC(C)(C)C2)C1c1ccc2c(c1)OCO2` (centres undefined), for which the inhibition was 13.2%.

For `Cn1c(CNC(=O)c2ccco2)nnc1SCC(=O)N1CCN(c2ccccc2)CC1`, the inhibition is -5.83%.

Consider `C[C@H]1[C@H](NC(=O)c2cccc(N(C)C)c2)CC[C@@]23CCCN2C(=O)CCC[C@@H]13`, for which the inhibition is 4.37%.

Take `COC(=O)c1ccc(C(=O)NC2CC(C)(C)Cc3c2cnn3-c2ccc(F)cc2)nc1` (centres undefined): the inhibition is -4.63%.

Regarding `COc1ccccc1C(=O)NC1CCCCN(C(C)C)C1=O` (centres undefined), the inhibition was 2.43%.

`CCCCCN1CCCCC(NC(=O)C(C)CCC)C1=O` (centres undefined): the inhibition is 4.97%.

For `Cc1ccc(F)cc1NC(=O)Cc1nn(C)c(=O)c2ccccc12`, the inhibition is 54.3% (active).

With `CCOC(=O)[C@]12CCCC3=C1N(CCC3)C(=O)[C@@H](CC(=O)NCc1cccs1)C2`, the inhibition was -7.47%.

On to `CC(=O)Nc1cccc(NC(=O)c2ccc3c(c2)CCN3S(C)(=O)=O)c1`, for which the inhibition is -21%.

For the molecule `CN(C)[C@H]1CCN(c2cccc3c2S(=O)(=O)N2CC[C@H](C2)O3)C1`, the inhibition was -16.6%.

Regarding `COc1ccccc1CNC(=O)c1ccc(Cl)c(S(=O)(=O)N2CCCC2)c1`, the inhibition was 0.19%.

Consider `CC[C@@H](C)[C@H](NC(=O)CCc1c(C)c2cc3c4c(oc3c(C)c2oc1=O)CCCC4)C(=O)O`, for which the inhibition was 39.7% (active).

For `O=C(Cc1cccs1)Nc1ccc([N+](=O)[O-])cc1`, the inhibition was 1.87%.

On to `CCOC(=O)C1=C(c2ccc(OC)cc2)C(=O)c2ccccc2C1=O`, for which the inhibition was 74.4% (active).

Turning to `O=C(NC1CCC1)c1ccc(C#CC2CC2)cn1`, the inhibition was -23.3%.

For the molecule `CC(=O)O[C@@]1(C(C)=O)CCC2[C@H]3C=C(C)C4=CC(=O)CC[C@@]4(C)C3CC[C@]21C` (some centres undefined), the inhibition is 3.66%.

Take `CCOC(=O)C1(Cc2ccccc2)CCN(Cc2cn(C(C)=O)c3ccccc23)CC1`: the inhibition is 19.5%.

Take `COc1cc(C(=O)Nc2cc(C(F)(F)F)ccc2N2CCOCC2)ccc1O`: the inhibition is -16.6%.
